Assay results taken from PubChem BioAssay AID777 (Sanford-Burnham Center for Chemical Genomics, 2007).
About 19,000 (20%) of roughly 96,000 compounds were called active. Not all results are given here. Unmarked numbers belong to inactive results.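 The calls were made as follows: active = blocking of liver enzyme CYP2C9 beyond about 50% at 5 µM (limit read from the data); inactive = the rest.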

biological target: Cytochrome P450 2C9 (Homo sapiens) (UniProt P11712); experiment: blockers of cytochrome P450 2C9 activity – biochemical, luminescence, ADME assay, primary screen (AID 777); conditions: CYP2C9 Supersomes, luciferin-H conversion, at 5 µM, stronger effect = higher value
Sequence (P11712 whole entry, looked up): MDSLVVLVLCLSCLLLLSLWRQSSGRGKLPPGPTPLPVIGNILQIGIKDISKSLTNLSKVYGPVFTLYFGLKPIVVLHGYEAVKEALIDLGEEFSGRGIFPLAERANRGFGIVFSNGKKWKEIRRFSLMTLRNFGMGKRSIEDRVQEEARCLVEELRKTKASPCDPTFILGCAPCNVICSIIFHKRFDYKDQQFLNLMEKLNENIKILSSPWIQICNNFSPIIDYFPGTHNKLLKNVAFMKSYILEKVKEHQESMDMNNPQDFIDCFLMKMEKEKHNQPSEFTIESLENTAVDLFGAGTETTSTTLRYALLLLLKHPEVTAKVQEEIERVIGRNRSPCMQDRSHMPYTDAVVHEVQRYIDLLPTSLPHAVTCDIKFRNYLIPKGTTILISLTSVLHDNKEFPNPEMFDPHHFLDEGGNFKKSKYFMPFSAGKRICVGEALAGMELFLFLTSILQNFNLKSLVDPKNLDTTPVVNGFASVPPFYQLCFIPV

Compound	inhibition
COc1cc(/C=C(\C#N)c2nc3c(s2)CC(C)CC3)ccc1O (stereo unspecified)	-74.5%
N#Cc1ccsc1NC(=O)CN1CCCCC1	-15.3%
Cc1ccc(S(=O)(=O)Nc2ccccc2CNc2c(C)n(C)n(-c3ccccc3)c2=O)cc1	83.9% (active)
COc1ccc(OC)c(CN2C(=O)CCC2(C)C(=O)NC2CCCCCC2)c1 (stereo unspecified)	30%
CC(C)N(C(=O)COC(=O)c1ccccc1C(=O)N1CCN(c2ccc(F)cc2)CC1)C(C)C	39.5%
COCCOCCn1cnc2ccccc21	0%
Cc1ccc(C(=O)NC2CC(C)(C)NC(C)(C)C2)c(C)c1	-6.6%
CN1C2CCC1/C(=C\c1ccccc1Cl)C(=O)/C2=C\c1ccccc1Cl	-79.2%
Cc1ccc(-n2nc3c(c2NC(=O)c2ccc4c(c2)OCO4)CSC3)c(C)c1	1.1%
CCOc1cccc(-c2nn3c(-c4ccccn4)nnc3s2)c1	23.2%
CC(=O)Nc1ccc(N2C(=O)CCC2=O)cc1C	16.4%
COc1cc(C2C(C(=O)Nc3ccccc3OC)=C(C)Nc3ncnn32)ccc1O (stereo unspecified)	12.1%
CCN=C1SC(CC(=O)Nc2ccc(C)cc2)C(=O)N1CC (stereo unspecified)	-8.7%
Cc1cc(NS(=O)(=O)c2ccccc2)no1	12.3%
CC1CCN(C(NC(=O)c2ccco2)C(=O)c2ccccc2)CC1 (stereo unspecified)	71.6% (active)
CCOC(=O)C1=C(CSc2nccn2C)NC(=O)NC1c1ccc(OC)cc1 (stereo unspecified)	17.2%
COc1ccc(C2CC(=O)Nc3cc(C)c(C)cc32)c(OC)c1OC (stereo unspecified)	57% (active)
CCCn1c(C(Cc2ccccc2)NC(=O)COC)nc2ccccc21 (stereo unspecified)	74.5% (active)
CCCCOC(=O)Cn1c(=N)n(CCN(CC)CC)c2ccccc21	-37.7%
CCC(CC)C(=O)Nc1cc(C(=O)OC)cc(C(=O)OC)c1	9%
COc1ccccc1N1CCN(CCCCOc2ccc(F)cc2)CC1	12%
Fc1ccc(CNc2nc3ccccc3n3nnnc23)cc1	11.6%
N#Cc1ccc(C(c2nnnn2CCc2ccccc2)N2CCCCCC2)cc1 (stereo unspecified)	8.8%
Nc1ncc(-c2cc3ccccc3oc2=O)s1	24%
Cn1c(CC(=O)Nc2ccccc2)nnc1SCC(=O)c1ccccc1	76.5% (active)
CCOC(=O)c1nnn(-c2nonc2-n2cccc2)c1CN1CCC(C(=O)OCC)CC1	94.8% (active)

Compound	inhibition
COc1ccc(S(=O)(=O)N2CCCC(C(=O)Nc3ccc(NC(=O)c4ccccn4)cc3)C2)cc1 (stereo unspecified)	-18.5%
Cc1ccc(CNC(=O)CCNC(=O)Cn2ccc3ccccc3c2=O)cc1	-18.8%
Cc1nc(SCC(=O)Nc2cc(C)on2)c2c(C)c(C)sc2n1	14%
N#CCCN1CCN(S(=O)(=O)c2ccc(S(=O)(=O)NC3CCCCC3)cc2)CC1	58% (active)
Cc1cc(NC(=O)COC(=O)c2ccc(F)c(S(=O)(=O)N3CCOCC3)c2)no1	-0.2%
CCOC(=O)N1CCN(CC(=O)Nc2cc(C)nn2-c2nc3ccccc3s2)CC1	25.8%
Cc1ccc2cc(CCNC(=O)c3ccc4c(c3)OCO4)c(=O)[nH]c2c1	31.9%
O=C(Nc1ccccc1F)C1C2C=CC3(O2)C1C(=O)N(c1cccnc1)C3C(=O)NC1CCCCC1 (stereo unspecified)	-11.1%
COC(=O)c1ccc(S(=O)(=O)c2ccc(C(=O)OC)s2)s1	49.3%
COc1ccc(C(=O)Nc2ccc3c(c2)OCO3)cc1OC	1.7%
COc1cc(C(=O)OC(C)C(=O)NCC2CCCCC2)cc(NC(=O)c2ccco2)c1OC (stereo unspecified)	81.6% (active)
O=C(c1ccc(Cl)c(Cl)c1)N1CCCC1	7%
COc1ccc(C2CC(c3ccc(Cl)cc3Cl)Nc3nc(N)nn32)cc1OC (stereo unspecified)	9.8%
CCC(=O)N(Cc1cc2cc(OC)ccc2[nH]c1=O)c1ccccc1C	36.4%
CCN(CC)S(=O)(=O)c1ccc2[nH]cc(C(=O)NCCc3ccccc3)c(=O)c2c1	22.4%
CCN1CCN(Cc2c(O)ccc3c(=O)c(-c4ccc(OC)c(OC)c4)c(C(F)(F)F)oc23)CC1	8.1%
Cc1cc2cc(CNC(=O)c3cccs3)ccc2[nH]1	60.2% (active)
C=CCNC(=O)c1ccc(C)c(Br)c1	-17.9%
Cn1cccc1C1(C(F)(F)F)NCCNC1=O (stereo unspecified)	72% (active)
COC(=O)c1ccc(C2C3=C(Nc4nnnn42)c2ccccc2OC3)cc1 (stereo unspecified)	92.8% (active)
Cc1cccc(N2CC(C)Cn3c2nc2c3c(=O)n(CC(=O)OCc3ccccc3)c(=O)n2C)c1 (stereo unspecified)	86.9% (active)
Cc1ccc(Cc2nc(-c3cccc(C)c3)no2)cc1	-9.2%
Cc1nn(C)cc1/C=C1\CCC/C(=C\c2cn(C)nc2C)C1=O	-46.5%
Cn1c(=O)c2c(nc(N3CCCCCC3)n2CC(O)COc2ccc(Cl)cc2)n(C)c1=O (stereo unspecified)	20%
CC(=NCc1ccco1)C1=C(O)c2ccccc2C1=O	78.9% (active)
CCOc1ccc(-c2nc(C)sc2CC(=O)O)cc1	-0.3%

Compound	inhibition
O=C(COc1ccc(Br)cc1F)NC1CCN(Cc2ccccc2)CC1	28.8%
NC(=O)c1ccccc1NC(=O)c1ccccc1F	-7.7%
CN1/C(=C\C(=O)c2oc3ccccc3c2N)C(C)(C)c2ccccc21	47.6%
O=C(c1ccco1)N1CCN(CC(=O)N(C2CCCCC2)C2CCS(=O)(=O)C2)CC1 (stereo unspecified)	-18.6%
CCOC(=O)c1cc(NC(=O)c2ccc(Cl)cc2)c(=O)oc1-c1ccccc1	-22.2%
O=c1c(F)cn(C2CCCO2)c(=O)n1Cc1ccccc1Cl (stereo unspecified)	15.2%
COc1ccc(CCNC(=O)c2cc3sccc3n2C)cc1OC	26.8%
COc1ccc(NS(=O)(=O)c2ccc(NC(=O)C(C)(C(F)(F)F)C(F)(F)F)cc2)nn1	12.4%
Cc1cc(NC(=O)CSc2nnc(-c3ccc(Cl)s3)o2)no1	18.4%
COc1ccc(NC(=O)C2CCCN(S(=O)(=O)c3cccc4cccnc34)C2)cc1 (stereo unspecified)	-49.2%
CN(c1ccccc1)c1ccc(/C=c2\s/c(=C(/C#N)C(=O)C(C)(C)C)n(Cc3ccco3)c2=O)cc1	41.9%
O=C(O)COc1nsnc1N1CCOCC1	-22.9%
COc1ccc(C(CC(=O)O)NC(=O)Cc2ccccc2)cc1 (stereo unspecified)	-10.6%
CCCCc1nc2c(=O)[nH]c3ccccc3c2o1	-4.4%
CCOC(=O)N1CC=C2C(C#N)=C(N)C(C#N)(C#N)[C@H](c3cccs3)[C@H]2C1	11.7%
O=C(CNC(=O)OCc1ccccc1)Oc1cc2oc(=O)cc(-c3ccccc3)c2cc1Cl	75.7% (active)
O=C(Cc1ccccc1)n1nc(-c2ccccc2)nc1NCc1ccco1	8.8%
Cc1cc(C)c(S(=O)(=O)c2ccccc2)c(OC(=O)c2c(F)cccc2Cl)n1	32.9%
Cc1cc(C)c2c(c1)cc(C)c1nnc(SCC(=O)Nc3cc(C)on3)n12	10.5%
Clc1ccc(Cn2ncc3c(NCc4cccnc4)ncnc32)cc1	49.7%
c1ccc(-c2cn3c(n2)CCc2ccc4cccnc4c2-3)cc1	20.7%
Cc1cccn2c(=O)c(/C=C(\C#N)S(=O)(=O)c3ccc(Cl)cc3)c(N3CCC(C(N)=O)CC3)nc12	96.9% (active)
COC(=O)[C@H](Cc1ccccc1)NC(=O)N1CC(C)OC(C)C1 (stereo partly specified)	4.3%
CC(C)c1nc(N2CCOCC2)c(C#N)c2c1COC(C)(C)C2	61.7% (active)
CCOC(=O)CNC(=O)CSc1nnc(-c2cccc(OC)c2)n1CC	9.9%
COc1ccc(CCN(Cc2cc3cccc(C)c3[nH]c2=O)C(=O)N2CCCC2)cc1OC	32.5%

Compound	inhibition
CC(c1ccco1)N(C(=O)Nc1ccccc1)C1CCCCC1 (stereo unspecified)	81.3% (active)
COc1ccc(N(CC(=O)N/N=C/c2cccc3c2OCCO3)S(=O)(=O)c2ccc(NC(C)=O)cc2)cc1	76.1% (active)
O=C(CC(Cc1ccccc1)C(=O)O)NCCc1ccc2c(c1)OCO2 (stereo unspecified)	75.5% (active)
O=C(NC1CCCCC1)c1ccc(CNc2c(N3CCOCC3)c(=O)c2=O)cc1	-23.2%
COc1ccc(-n2nnnc2SCc2nc(N)nc(N3CCOCC3)n2)cc1	35.6%
COc1ccccc1NC(=O)c1ccc2nc(N3C(=O)CCC3=O)sc2c1	-32%
Clc1ccc(CSc2nnc([C@@H]3CCCN3)o2)cc1	31.8%
Cc1ccc(S(=O)(=O)N2CCC(C(=O)OCC(=O)N3CC(=O)Nc4ccccc43)CC2)cc1	54.7% (active)
Cc1nnsc1S(=O)(=O)Cc1ccccc1Cl	3.2%
O=C(CSc1nc2ccccc2o1)N1CCN(c2ccc(Cl)cc2)CC1	-11.9%
O=C(OCC(=O)c1cccs1)C1=COCCO1	0.5%
Oc1ccc(-c2csc(Nc3cccnc3)n2)cc1	37.6%
O=C(Nc1ccccc1)N1CCN(Cc2ccccc2)CC1	14.6%
O=c1cc(CN2CCN(c3cccc(Cl)c3)CC2)c2cc3c(cc2o1)CCCC3	58.6% (active)
Cc1nnc(SCC(=O)NC2CCCC2)s1	11.5%
COc1cc(CC(=O)NCc2cccs2)cc(OC)c1OC	-31%
FC(F)(F)c1nc2ccccc2nc1N/N=C/c1ccc(Cl)cc1	21.3%
O=C(N/N=C/c1ccsc1)c1cc(O)cc(O)c1	5.4%
CCC(=O)Nc1nc(OC)cc(OC)n1	2.1%
O=C1C2(c3ccccc3)CN(CCCO)CC1(c1ccccc1)CN(CCCO)C2	7.8%
O=C(NCc1ccccc1)[C@@H]1CSC2c3ccccc3C(=O)N21 (stereo partly specified)	67.1% (active)
CCN(c1ccccc1)S(=O)(=O)c1ccc(C(=O)Nc2nccs2)cc1	23.3%
Cc1nn(C(=O)c2ccoc2C)c(N)c1-c1ccccc1	26.4%
